This is a sample that favours compounds with a hit; in the whole collection about 3.4% have one here.
Cardio protect: modulators protecting cardiomyocytes from myocardial damage | H9c2 cardiomyocytes, H2O2 injury protection, ATPLite, 2 h | protection from H2O2 cell death, % at 20 µM | 360,000 tested, 0.63% active | AID 588492;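 active = compounds giving at least 50% protection of heart cells from peroxide-induced death in the single-dose screen, raw or plate-pattern-corrected value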;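 also: 0% = DMSO wells with peroxide and 100% = DMSO wells without peroxide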
NR2F2 inh: blocks human COUP-TFII nuclear receptor; P24468; 370,000 tested, 0.7% active; HEK293T NGFI-A luciferase reporter, luminescence; inhibition, % at 8.6 µM;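 active = inhibition above a per-plate cutoff, mean inhibition of test wells between control levels plus 3 SD, cut at about 38% in these data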;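 also: cells cotransfected with COUP-TFII expression vector driving the NGFI-A reporter; 0% = median of COUP-TF2 test wells and 100% = reporter-only cells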
Target sequence (P24468 whole entry, looked up): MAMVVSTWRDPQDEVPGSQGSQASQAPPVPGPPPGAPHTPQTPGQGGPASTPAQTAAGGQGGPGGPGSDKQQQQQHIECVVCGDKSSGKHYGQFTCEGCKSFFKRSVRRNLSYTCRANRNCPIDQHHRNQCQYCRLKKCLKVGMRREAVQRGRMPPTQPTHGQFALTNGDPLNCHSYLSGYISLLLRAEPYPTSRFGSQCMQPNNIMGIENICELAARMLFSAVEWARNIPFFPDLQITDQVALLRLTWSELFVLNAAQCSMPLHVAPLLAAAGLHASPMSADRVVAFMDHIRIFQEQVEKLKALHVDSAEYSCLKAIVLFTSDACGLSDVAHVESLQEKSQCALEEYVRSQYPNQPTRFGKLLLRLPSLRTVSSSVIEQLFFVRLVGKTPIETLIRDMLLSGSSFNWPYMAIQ
GAA850 FXN act: increases GAA850 frataxin promoter reporter activity; 360,000 tested, 0.56% active; HEK293 lucGAA850 FXN promoter luciferase reporter, 24 h; percent of 10 µM SAHA response; activation, % at 6 µM; AID 540364;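 active = activation above the average of all compounds screened plus 3 SD, cutoff fixed separately per campaign, cut at about 7.5% in these data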;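 also: 0% = DMSO wells and 100% = 10 µM SAHA wells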
Gli-Sufu block: blocks Gli-Sufu signaling in a luciferase reporter | Sufu-KO-LIGHT fibroblasts, Gli luciferase reporter luminescence | inhibition, % at 5 µM | 340,000 tested, 0.74% active;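 active = inhibition above about 55%, limit read from the data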;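 also: 0% = DMSO-treated cells and 100% = wells with medium but no cells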
SMARCA2 activ: activators of SMARCA2 function; 370,000 tested, 1% active; activation, % at 9.1 µM; MG213 cells, MMTV-luciferase reporter, dexamethasone, overnight; in the data active = activation above about 7.8%;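 also: 0% = vehicle wells and 100% = reference activator wells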
GalR3 antagonist: human GalR3 antagonism; HEK293 GalR3-CNG cAMP membrane potential fluorescence; galR3 body fused to GalR1 C-terminus; inhibition, % at 3 µM; 360,000 tested, 0.44% active;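 active = inhibition above the screen-wide average plus 3 SD, cut at about 13% in these data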;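 also: forskolin and galanin both at EC90 stimulate the cells; cAMP rise reported by CNG channel membrane potential dye signal; 0% = forskolin plus galanin with DMSO and 100% = forskolin alone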
SMARCA2 act conf: confirmation of SMARCA2 (BRM) function activators. shares compounds with SMARCA2 activ. MG213 cells, MMTV-luciferase with dexamethasone, luminescence, overnight; MG213 cells expressing E1A, Rb sequestered; DMSO wells 0%, reference activator 100%. activation, % at 9.1 µM. 3,500 tested, 30% active. AID 652260;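 active = activation above its plate's cutoff, the mean activation of tested wells plus 3 SD, cut at about 7.9% in these data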
VP16 Luc act: activates GAL4-VP16 luciferase, flagging SMARCA2 activator hits; 3,500 tested, 41% active; activation, % at 9.1 µM; AID 686939; HEK293 GAL4-VP16 pG5luc reporter, luciferase luminescence; scaled: DMSO wells 0%, SAHA wells 100%; shares compounds with SMARCA2 activ;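 active = activation above the solvent-only control well mean plus 3 SD, averaged across control plates, cut at about 5.2% in these data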
* marks the source's active call; other numbers are inactive results; x = no result given.

SMILES	Cardio protect	NR2F2 inh	GAA850 FXN act	Gli-Sufu block	SMARCA2 activ	GalR3 antagonist	SMARCA2 act conf	VP16 Luc act
O=C(/C=C1\SC(=O)NC1=O)Nc1ccc(F)cc1	2	-13	1	-4	8.4*	5	6	2
Cn1ccc(C(=O)N/N=C/c2ccccc2[N+](=O)[O-])n1	0	-24	1	-14	8.2*	-2	8	5
COc1ccc(NC2CCCN(C(=O)CN3C(=O)c4ccccc4C3=O)C2)cc1OC (centres undefined)	-6	-17	-1	-2	8.0*	-10	-5	1
CCOC(=O)N1CCN(C(=O)C[C@H]2C[C@@]3(C(=O)OC)C(=C[C@H](C(C)C)O[C@@H]3C3CC3)N(CCC3=CCCCC3)C2=O)CC1	x	5	x	x	-5	x	x	x
O=C(Nc1ccc(Nc2ccccc2)cc1)C(Cl)(Cl)Cl	-1	-28	3	2	-2	-4	x	x
CCN(CC)CCn1c(NCc2nc3ccccc3n2Cc2ccccc2)nc2ccccc21	19	-21	-12	-7	9.0*	-7	4	5.5*
CCCN1CCN(CCCNC(=O)c2ccc3nc(N4CCC(C)CC4)sc3c2)CC1	0	-8	5	x	2	-4	x	x
CCOc1ccc(C(=O)COc2ccc(NC(C)=O)cc2)cc1	-1	-2	0	4	0	-3	x	x
Nn1c(SCc2ccc([N+](=O)[O-])cc2)nnc1-c1n[nH]c2c1CCC2	x	-2	x	x	1	x	x	x
CCN(CC)C(=N)/C(C#N)=N/Nc1ccccc1	0	-25	4	-21	13*	-6	7	1
CC(c1c[nH]c2ccccc12)c1c[nH]c2ccc(Br)cc12 (centres undefined)	x	-4	x	x	0	x	x	x
CCCc1cc2c(=O)c(-c3ccccn3)coc2cc1OC	-5	-11	5	-72	11*	0	18*	6.2*
Nc1[nH]c2ccccc2c1C(=O)NC1CC1	x	-2	x	x	1	x	x	x
Cc1occc1C(=O)NNC(=O)c1ccccc1[N+](=O)[O-]	2	-23	2	-13	1	2	x	x
O=C(C1CC(=O)N(c2ccc(F)cc2)C1)N1CCCCCC1 (centres undefined)	3	1	1	-3	2	-8	x	x
CN1C(=O)c2cc(NC(=O)c3ccc(F)cc3)ccc2OC[C@H]2O[C@H](CC(=O)NC3CCC3)CC[C@H]21	x	-12	x	x	-2	x	x	x
Nn1c(SCc2c(Cl)cccc2Cl)nnc1-c1n[nH]c2c1CCC2	x	6	x	x	-3	x	x	x
COC(=O)c1ccc(OCC(=O)c2ccccc2)cc1	-13	-29	4	-90	12*	-3	11*	8.5*
Cc1ccc(NC(=O)c2cc3nc(C)cc(C)n3n2)cc1	-6	-50	3	-56	9.4*	-4	10*	7.9*
Nc1ccc2cc3ccccc3cc2c1	-12	-24	1	-55	-2	5	x	x
CC[C@@]1(C(=O)OC)N[C@H](CN(C)C(C)=O)[C@@H]2C(=O)N(Cc3ccccc3)C(=O)[C@@H]21	17	-20	1	0	5	2	x	x
c1ccc(CN2CCC(Nc3nc(-c4cccnc4)nc4ccccc34)CC2)cc1	-7	-4	2	-5	8.5*	-5	19*	2
O=C(O)C1CCN(C(=O)c2ccccc2Cl)CC1	6	-7	-1	0	-2	-2	x	x
O=C(CNC(=O)c1ccccc1F)NCCc1ccc(Cl)cc1Cl	-2	5	1	0	9.5*	-7	-2	2
CCOC(=O)Cn1cncc1-c1ccc([N+](=O)[O-])cc1	0	-29	3	-15	13*	0	6	3
SMILES	Cardio protect	NR2F2 inh	GAA850 FXN act	Gli-Sufu block	SMARCA2 activ	GalR3 antagonist	SMARCA2 act conf	VP16 Luc act
CN1CCN(C(c2ccc(C(F)(F)F)cc2)c2ccc3cccnc3c2O)CC1 (centres undefined)	x	-6	x	19	0	-6	x	x
C/C(C=NNC(=O)CSc1nc2ccccc2n1Cc1ccccc1Cl)=C\c1ccccc1	x	4	x	x	-6	x	x	x
Cc1c(Cl)cccc1NC(CC(=O)c1ccccc1)C(=O)O (centres undefined)	4	-12	2	-10	9.7*	-1	7	3
O=C(CSc1ccc2ccccc2n1)N/N=C/c1ccc(O)cc1	-12	-12	0	-2	3	-8	x	x
CN(C(=O)c1cc2c(=O)n3ccccc3nc2n1C)C1CCCCC1	-7	-34	5	-67	8.0*	2	2	14*
O=C(Nc1ccc(CSc2ccccc2)cc1)c1ccco1	-3	-30	7	-43	4	-2	x	x
O=C(COC(=O)c1ccc([N+](=O)[O-])o1)Nc1ccc(F)cc1	36	5	0	-1	2	-7	x	x
COc1cc(/C=C/c2nc3ccccc3c(=O)[nH]2)ccc1O	28	-51	1	x	9.0*	-9	13*	12*
COc1ccc(CCN2C(=O)CSCC2(C)C(=O)Nc2ccc3c(c2)OCCO3)cc1OC (centres undefined)	x	-2	x	x	-1	-8	x	x
O=C(COC(=O)c1ccc([N+](=O)[O-])o1)Nc1cccc(S(=O)(=O)N2CCOCC2)c1	45	4	-2	-1	2	-9	x	x
CCN(CC)S(=O)(=O)c1cc(NC(=O)C(C)N(C)CC(=O)Nc2c(C)cccc2C)ccc1C (centres undefined)	2	14	-5	-3	9.2*	-10	-3	0
CCCCCN1CCCCC(NC(=O)c2ccc(C)cc2)C1=O (centres undefined)	x	-5	x	x	-1	x	x	x
Nc1nc(Nc2ccccc2F)nc(NCc2ccco2)c1[N+](=O)[O-]	-1	-37	6	-14	13*	1	7	2
CCc1ccc2[nH]c(C)c(CN3CCCCCC3)c(=O)c2c1	3	11	3	10	-1	-11	x	x
CCOc1ccccc1NC(=O)CSc1nc2ccccc2nc1N1CCCC1	-6	-3	1	-11	8.3*	x	-3	0
Cc1ccc2cccc(N=Cc3c(C)[nH]n(-c4ccccc4)c3=O)c2n1	63*	10	0	11	14*	-11	-13	8.1*
N/C(=N\OC(=O)c1cccc2ccccc12)c1ccccn1	-4	-49	1	26	11*	-5	11*	10*
CCOC(=O)[C@@]12CCC3=C1N(CCC3)C(=O)[C@H](CC(=O)N1CCN(C(=O)C3CC3)CC1)C2	x	-13	x	x	0	x	x	x
C/C(CC(=O)Nc1ccc(Cl)c(C(F)(F)F)c1)=N\NC(=O)c1cccc(O)c1	5	-2	4	2	10*	7	0	1

Compound activity (PubChem)
